# Laboratory results: PubChem BioAssay (Tox21)
# Results filed as inconclusive are left out. A call without a number means that no potency is given here. Activity calls are given as the source filed them. The call rests on the fitted dose curve; in most records, active means well fitted cell-killing curve with a large enough effect in the repeat runs; inconclusive means weak or mixed curves, or effect the other way; inactive means flat fitted curve, though single readings scatter.
# Assay: cAMP Responsive Elements (CRE) small molecule agonists, cell-based qHTS assay: qHTS cell viability counter screen (AID 2060914);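 further: viability read after 3 h of compound exposure; nearly all actives have a fitted effect of over 50% in size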
# Conditions: CRE-bla HEK293T viability, CellTiter-Glo luminescence, 5 h; series mostly up to 92.4 µM
# Text: National Center for Advancing Translational Sciences [NCATS]
# Division of Preclinical Innovation [DPI]
# U.S. Environmental Protection Agency [EPA]
# National Institutes of Environmental Health Sciences [NIEHS]
# National Toxicology Program [NTP]
# U.S. Food and Drug Administration [FDA]
# CREB (cyclic-AMP Responsive Element Binding Protein) is a cellular transcription factor. It binds to certain DNA sequences called cAMP Responsive Elements (CRE) and regulates the transcription of the genes. […] This cell line can be used to find agonists/antagonists of the cyclic AMP signaling pathway. The activation of the report gene under culture conditions can be detected by fluorescence intensity. This cell line has been used to screen the Tox21 10K compound library to identify agonists that induce oxidative stress. The cytotoxicity of the Tox21 compound library against the CRE-bla cell line was tested in parallel by measuring the cell viability using CellTiter-Glo assay (Promega, Madison, WI) in the same wells.
# Tox21 Assay Protocol Summary:
# CRE-bla Hek 293T cells were suspended in assay medium (DMEM containing 10% dialyzed FBS, 0.1 mM NEAA, 1 mM sodium pyruvate and 25 mM HEPES) and dispensed at 2,000 cells/5 uL /well into 1536-well black wall/clear bottom plates using a Multidrop Combi (ThermoFisher Scientific, Waltham, MA) dispenser. After the assay plates were incubated at 37 C/5% CO2 for 18 hrs, 23 nL of compounds dissolved in DMSO, positive controls or DMSO only was transferred to the assay plate by a pintool workstation (Kalypsys, San Diego, CA). After the plates were incubated at 37 C/5% CO2 for 3 hrs, 1 uL of LiveBLAzer B/G FRET substrate (Invitrogen, Carlsbad, CA) was added to each well using Bioraptr Flying Reagent Dispenser (FRD, Aurora Discovery, San Diego, CA). The plates were incubated at room temperature for 2 h, then fluorescence intensities were measured using an Envision plate reader (PerkinElmer, Shelton, CT) at Excitation 405nm, Emission 460nm and 530nm. The % activity was determined from the ratio of 460nm/530nm. For cell viability readout that measures cytotoxicity, 4 uL /well of CellTiter-Glo reagent was added into the assay plates using Bioraptr FRD. After 30 min incubation at room temperature, the luminescence intensity in the assay plates was measured using a ViewLux (PerkinElmer, Shelton, CT) plate reader.
# Potency means the concentration at half of the fitted maximal effect.
Compound,Potency,"activity change, negative = cytotoxicity"
CCCCC[Si](OCC)(OCC)OCC,inactive,
O=c1[nH]c(=O)n([C@H]2CCCO2)cc1F,inactive,
COC(=O)[C@H]1[C@H]2C[C@@H]3c4[nH]c5cc(OC)ccc5c4CCN3C[C@H]2C[C@@H](OC(=O)/C=C/c2ccc(O)c(OC)c2)[C@@H]1OC,inactive,
CCN1C=CN(C)C1C (stereo not given),inactive,
OC(Cn1cncn1)(Cn1cncn1)c1ccc(F)cc1F,inactive,
CCCCN(C)C,inactive,
CC(=O)Oc1ccc(C(C)=O)cc1,inactive,
CCCCCCCC(=O)Oc1c(Br)cc(C#N)cc1Br,inactive,
Cc1c(C)c2c(c(C)c1OC(=O)CCC(=O)OCCO)CC[C@@](C)(CCC[C@H](C)CCC[C@H](C)CCCC(C)C)O2,26.6 µM (active),
OCCN(CCO)CCN(CCO)CCO,inactive,
CC(CSC(=O)c1ccccc1)C(=O)N1C[C@@H](Sc2ccccc2)C[C@H]1C(=O)O (stereo not given in full),,-0.289% [at 18.9 µM] (inactive)
Nc1c2c(nc3ccccc13)CCCC2O (stereo not given),inactive,
O=C(C(=O)c1ccc(Br)cc1)c1ccc(Br)cc1,,-3.4% [at 18.9 µM] (inactive)
O=C(c1ccccc1)c1cc(Cl)ccc1O,inactive,
CCCCCCCC/C=C/CCCOC(C)=O,inactive,
O=C(COc1ccc(Cl)cc1)N1CCN(Cc2ccc3c(c2)OCO3)CC1,inactive,
OCCN(CCO)c1nc(N2CCCCC2)c2nc(N(CCO)CCO)nc(N3CCCCC3)c2n1,inactive,
CC1(C)SC(C)(C)SC(C)(C)S1,inactive,
CCCC(=O)OCc1ccccc1,inactive,
CC(CN)CC(C)(C)CCN (stereo not given),inactive,

Compound,Potency,"activity change, negative = cytotoxicity"
CS(=O)(=O)c1ccc([C@@H](O)[C@@H](CO)NC(=O)C(Cl)Cl)cc1,inactive,
Clc1ccccc1C(c1ccccc1)(c1ccccc1)n1ccnc1,inactive,
CC/C=C(\C(=O)N[C@@H]1C(=O)N2C(C(=O)OCOC(=O)C(C)(C)C)=C(COC(N)=O)CS[C@H]12)c1csc(N)n1,inactive,
COC(C)OC,inactive,
CCc1ccc(C)nc1,inactive,
CCC(CC)(CC(=O)Nc1cccc(/C=C/c2nc(C3CCC3)cs2)c1)C(=O)O,inactive,
CCOC(=O)COc1ccc2c(c1)CC(NCC(O)c1cccc(Cl)c1)CC2 (stereo not given),inactive,
CC(=O)C(C)=O,inactive,
NCc1ccc(S(N)(=O)=O)cc1,inactive,
CC1(C)[C@H](C(=O)OCc2cccc(Oc3ccccc3)c2)[C@@H]1C=C(Cl)Cl,inactive,
CC(=O)OCC(=O)[C@@]1(O)CC[C@H]2[C@@H]3CCC4=CC(=O)CC[C@]4(C)[C@H]3C(=O)C[C@@]21C,inactive,
Cc1ncc([N+](=O)[O-])n1C,inactive,
Cc1c(Cl)c(=O)oc2cc(O)ccc12,inactive,
CCCCOC(=O)CC#N,inactive,
CCCCOCCOCCOC(=O)CCCCC(=O)OCCOCCOCCCC,inactive,
O=C1OC(=O)c2cc(-c3ccc4c(c3)C(=O)OC4=O)ccc21,inactive,
C=C(C)C(=O)OCC,inactive,
CC(C)(C)c1ccc(S)cc1,inactive,
CCC(C)(CCC(C)C)C(=O)O (stereo not given),inactive,
CC(C)CCCCCCOC(=O)C1CCCCC1C(=O)OCCCCCCC(C)C (stereo not given),inactive,
